# Counter-ions that a name gives are not always drawn. In all, about 2,000 compounds were measured (“fractional viability relative to vehicle”: median about 0.91, lowest 2% from about 0.045 on). Shown is part of a subset that was picked to be rich in the lowest values.
# System: TYKNU
# Experiment: fractional viability relative to vehicle; TYKNU is a high-grade serous ovarian cancer line; higher = less growth inhibition
# Details: 72 h
# Procedure, shortened: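 TYKNU control cells or lentiCRISPRv2 knockout derivatives were seeded at 500 cells per well into drug-stamped 384-well plates holding a ~2100-compound library at 2 or 10 μM, in duplicate. Cells were grown at 37 °C in 5% CO2 in RPMI 1640 with 10% FBS, and drug treatment lasted 72 h. Viability was read by Cell Titer Glo luminescence. Duplicate treatment wells were averaged and normalised to duplicate control wells from the same plate position.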
# [1] = 2uM, genotype: DNM1L knockout (sgDNM1L #1)
# [2] = 2uM, genotype: sgCTRLA1 (non-targeting control)
# [3] = 10uM, genotype: DNM1L knockout (sgDNM1L #1)
# [4] = 10uM, genotype: sgCTRLA1 (non-targeting control)
SMILES,fractional viability [1],fractional viability [2],fractional viability [3],fractional viability [4]
C[C@@H]1CC[C@@]2(OC1)O[C@H]1C[C@H]3[C@@H]4CC=C5C[C@@H](O[C@@H]6O[C@H](CO)[C@@H](O[C@@H]7O[C@@H](C)[C@H](O)[C@@H](O)[C@H]7O)[C@H](O)[C@H]6O[C@@H]6O[C@@H](C)[C@H](O)[C@@H](O)[C@H]6O)CC[C@]5(C)[C@H]4CC[C@]3(C)[C@H]1[C@@H]2C [Dioscin],0.0559,0.0816,0.0468,0.0196
Cc1cc2c(C(C)C)c(O)c(O)c(C=O)c2c(O)c1-c1c(C)cc2c(C(C)C)c(O)c(O)c(C=O)c2c1O [Gossypol],0.9,1.04,0.253,0.247
CCN(Cc1ccc(Cl)nc1)/C(=C/[N+](=O)[O-])NC [Nitenpyram],0.733,1.08,0.638,0.862
Cc1ccc(-n2nccn2)c(C(=O)N2CCN(c3nc4cc(Cl)ccc4o3)CC[C@H]2C)c1 [Suvorexant (MK-4305)],0.969,1.14,0.861,1.04
CC(C)=CCC[C@]1(C)C=Cc2c(O)c3c(c(CC=C(C)C)c2O1)O[C@]12C(=C[C@@H]4C[C@H]1C(C)(C)O[C@@]2(C/C=C(/C)C(=O)O)C4=O)C3=O [Gambogic Acid],0.068,0.0361,0.0214,0.00876
CN(C)Cc1c[nH]c2ccccc12 [Gramine],0.908,1.14,0.859,0.971
[O-][n+]1ccccc1[S-].[O-][n+]1ccccc1[S-].[Zn+2] [Zinc Pyrithione],0.0424,0.0207,0.0251,0.0128
Cc1sc2c(c1C)C(c1ccc(Cl)cc1)=N[C@@H](CC(N)=O)c1nnc(C)n1-2,0.35,0.412,0.319,0.408
c1ccc([C@@H]2C[C@H]2NC2CCNCC2)cc1,0.728,0.964,0.712,0.824
CC(=O)Nc1ccc(Cc2ccc(NC(C)=O)cc2)cc1,0.759,0.99,0.747,0.791
O=C(O[C@H]1C[C@H]2CC[C@@H](C1)[N+]21CCCC1)C(O)(c1ccccc1)c1ccccc1 [Trospium chloride],0.962,1.06,0.908,1.09
Cc1cccc(Cc2c[nH]cn2)c1C [Detomidine HCl],1.07,1.01,0.798,1.1
CN[C@@H]1C[C@H]2O[C@@](C)([C@@H]1OC)n1c3ccccc3c3c4c(c5c6ccccc6n2c5c31)C(=O)NC4 [Staurosporine],0.092,0.066,0.0336,0.0269
Cn1c(COP(=O)(NCCBr)NCCBr)cnc1[N+](=O)[O-],1.47,1.27,0.89,1.27
CCN(CC)C(=O)c1ccc(C2=CC3(CCNCC3)Oc3cccc(O)c32)cc1,1.05,1.03,0.914,0.931
C[C@@H]1O[C@@H](O[C@H]2C[C@@H](O)[C@]3(CO)[C@H]4[C@H](O)C[C@]5(C)[C@@H](C6=CC(=O)OC6)CC[C@]5(O)[C@@H]4CC[C@]3(O)C2)[C@H](O)[C@H](O)[C@H]1O [Ouabain],0.05,0.0369,0.0346,0.0311
N#C[C@H](O[C@@H]1O[C@H](C(=O)O)[C@@H](O)[C@H](O)[C@H]1O)c1ccccc1 [Laetrile],0.984,1.23,0.709,1.16
COc1cc(-n2c(=S)[nH]c3ccccc3c2=O)c(Cl)cc1Cl [Mdivi-1],0.879,0.994,0.654,0.851
Cc1cccc(C)c1NC(=O)CN1CCCC1=O [Nefiracetam],0.909,1.08,1.02,1.16
CC(C)N(CCNC(=O)CN1CCCC1=O)C(C)C [Pramiracetam],0.94,1.16,0.882,1.02
C[C@@H]1[C@H](O)[C@@H](C)/C=C/C=C/CC/C=C/C=C/C=C/C=C/[C@H](O[C@H]2O[C@@H](C)[C@H](O)[C@@H](N)[C@H]2O)C[C@@H]2O[C@](O)(C[C@@H](O)[C@H](O)CC[C@@H](O)C[C@@H](O)C[C@@H](O)CC(=O)O[C@H]1C)C[C@H](O)[C@H]2C(=O)O [Nystatin (Fungicidin)],0.929,1.11,0.854,1.03
O=C(O)c1nn(Cc2ccc(Cl)cc2Cl)c2ccccc12 [Lonidamine],0.961,1.06,0.87,1.16
Cc1sc2c(c1C)C(c1ccc(Cl)cc1)=N[C@@H](CC(=O)OC(C)(C)C)c1nnc(C)n1-2,0.37,0.516,0.278,0.394
O=C(O)CNC(=O)c1c(O)c2ccccc2n(Cc2ccccc2)c1=O,1.04,1.17,0.762,1
O=c1[nH]c2ccc(Cl)cc2c(N[C@@H]2CN3CCC2CC3)c1-c1nc2ccccc2[nH]1,0.154,0.195,0.0777,0.0446
O=S(=O)(CC1CS1)c1ccc(Oc2ccccc2)cc1 (centres undefined),0.744,0.851,0.163,0.172

SMILES,fractional viability [1],fractional viability [2],fractional viability [3],fractional viability [4]
C[C@](O)(COc1ccc(C#N)cc1)C(=O)Nc1ccc(C#N)c(C(F)(F)F)c1,1,1.13,0.879,1.03
CCN1CCN(C(=O)Cc2ccc(Nc3ncc(F)c(Nc4ccc(C(=O)Nc5ccccc5Cl)cc4)n3)cc2)CC1 [Aurora A Inhibitor I],0.904,0.926,0.0479,0.0775
NC(=O)CN1CC(O)CC1=O (centres undefined) [Oxiracetam],0.755,1.16,0.688,0.976
C#C[C@]1(O)C=C[C@H]2[C@@H]3CCC4=CC(=O)CC[C@@H]4[C@H]3CC[C@@]21CC [Gestodene],1.13,1.04,0.861,0.945
CC1=C(O)C(=O)C=C2C1=CC=C1[C@@]2(C)CC[C@@]2(C)[C@@H]3C[C@](C)(C(=O)O)CC[C@]3(C)CC[C@]12C [Celastrol],0.0457,0.0557,0.0154,0.0139
CC(C)(C)c1cc(C=C(C#N)C#N)cc(Br)c1O,1.21,1.08,1.09,0.939
CCOc1ccccc1-n1c(C(C)N2CCN(C(=O)COc3ccc(Cl)cc3)CC2)nc2ccccc2c1=O (centres undefined) [Erastin],0.123,0.0716,0.0411,0.0416
O=[N+]([O-])/C=C/c1ccc2c(c1)OCO2,0.362,0.336,0.0604,0.0474
Cc1cccc(C(C)c2c[nH]cn2)c1C (centres undefined) [Medetomidine HCl],1.09,1.09,0.755,1.03
O=[N+]([O-])c1ncc[nH]1 [Azomycin],0.753,1.09,0.757,0.975
CC[C@H](C)[C@@H]([C@@H](CC(=O)N1CCC[C@H]1[C@H](OC)[C@@H](C)C(=O)N[C@H](C)[C@@H](O)c1ccccc1)OC)N(C)C(=O)[C@@H](NC(=O)[C@@H](NC)C(C)C)C(C)C [Monomethyl auristatin E (MMAE)],0.0977,0.0889,0.0769,0.0612
Cc1cccc([C@H](C)c2c[nH]cn2)c1C [Dexmedetomidine],1.06,1.23,0.8,1.05
CCCCCCCCCCCCCCCC[n+]1ccccc1 [Cetylpyridinium Chloride],0.216,0.196,0.0152,0.0105
Cc1ccccc1-n1c(Cn2ncc3c(N)ncnc32)nc2cccc(C)c2c1=O,0.87,1.14,0.731,1.15
CCc1c(C(=O)C(N)=O)c2c(OCC(=O)O)cccc2n1Cc1ccccc1,1.09,1.02,0.94,0.973
Cn1cc(C2=C(c3cn(C4CCN(Cc5ccccn5)CC4)c4ccccc34)C(=O)NC2=O)c2ccccc21,0.952,0.961,0.948,0.916
Cc1cc(C(C#N)c2ccc(Cl)cc2)c(Cl)cc1NC(=O)c1cc(I)cc(I)c1O (centres undefined) [Closantel],1.13,1.17,0.948,1.1
Cc1cc(C(C#N)c2ccc(Cl)cc2)c(Cl)cc1NC(=O)c1cc(I)cc(I)c1O (centres undefined) [Closantel Sodium],0.98,1.19,0.879,0.97
COc1ccc(C[C@H]2NC[C@H](O)[C@H]2OC(C)=O)cc1 [Anisomycin],0.109,0.0785,0.118,0.0319
COc1cc(C)[nH]c(=O)c1CNC(=O)c1c(C)n([C@H](C)C2CCOCC2)c2ccccc12,0.85,0.972,0.755,0.698
CCc1cc2c(s1)-n1c(C)nnc1CN=C2c1ccccc1Cl [Etizolam],0.778,1,0.707,0.96
CC(C)(C)[C@]1(O)CC2OC(=O)CC23C(=O)OC2OC(=O)[C@H](O)C231 (some centres undefined) [Bilobalide],0.854,1.09,0.975,1.11
O=C1CCC[C@@H]2[C@H]3CCCN4CCC[C@@H](CN12)[C@@H]34 [(+)-Matrine],0.865,1.03,0.795,1
COc1cc([C@@H]2c3cc4c(cc3[C@H](O)[C@H]3COC(=O)[C@@H]23)OCO4)cc(OC)c1OC [Picropodophyllin (PPP)],0.139,0.142,0.121,0.0713
O=C(NCC1CCOCC1)c1cnc(Nc2ccc(Cl)cc2Cl)nc1C(F)(F)F,1.03,1.32,0.768,1.19
